Measured values as given in PubChem BioAssay (NCATS).
Several values for one entry are separate records, joined by “and”; a condition that tells them apart may be missing. Equal values may be shown once. Results filed as inconclusive are left out. Where a call stands in place of a potency, no number is given. Values without a mark were called inactive. Activity calls are given as the source filed them. Calls follow the shape of the dose curve; as a rule, active = well fitted curve in the direction sought with a large enough effect; inconclusive = small, poorly fitted or top-dose-only effect, or another doubt; inactive = no such curve, though single readings can be large; an effect the other way counts as inactive or inconclusive.

Columns and labels:
[1] = molecular target: Cytochrome P450 3A7 (Homo sapiens) (UniProt P24462); experiment: Cytochrome P450 family 3 subfamily A member 7 (CYP3A7) small molecule antagonists: luciferase biochemical qHTS assay (AID 1963596); also: nearly all actives have a fitted effect of over 40% in size
How it was run: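 Enzyme-substrate mix + cpd (DMSO), 10 min RT; + NADPH regen system, 1 h RT; + luciferin detection reagent, 20 min RT; luminescence read. Proluciferin substrate, P450-Glo format, 1536-well qHTS.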

[2] = Quantitative highthroughput screen to assess conditional lethalithy of NOMO1 cells grown in RPMI1640 with dialyzed fetal bovine serum (RPMI+ds) (AID 1963877); also: series mostly up to about 46 µM; nearly all actives have a fitted effect of over 30% in size
How it was run: (§1)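 Each medium arm—HPLM with 10% dialyzed FBS, or RPMI1640 with 5 mM glucose and 10% untreated or dialyzed FBS—was screened against an 11-point, 3-fold compound titration for 48 h at 37 °C, with CellTiter-Glo luminescence as endpoint.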

[3] = Quantitative highthroughput screen to assess conditional lethalithy of P12 Ichikawa cells grown in RPMI1640 with untreated serum (RPMI+s) (AID 1963881); settings: Potency: viability; also: series mostly up to about 46 µM; nearly all actives have a fitted effect of over 35% in size
How it was run: as §1

[4] = Quantitative highthroughput screen to assess conditional lethalithy of SEM cells grown in Human Plasma-Like Medium with dialyzed fetal bovine serum (HPLM+ds) (AID 1963882); also: series mostly up to about 46 µM; nearly all actives have a fitted effect of over 35% in size
How it was run: as §1

[5] = Quantitative highthroughput screen to assess conditional lethalithy of SEM cells grown in RPMI1640 with dialyzed fetal bovine serum (RPMI+ds) (AID 1963884); also: series mostly up to about 46 µM; nearly all actives have a fitted effect of over 35% in size
How it was run: as §1

[6] = Viability qHTS for spleen associated tyrosine kinase inhibitor (SYKi) drug resistant MV4-11 cells (AID 1963824); also: nearly all actives have a fitted effect of over 35% in size; also: potency is read from the fitted curve at half-maximal effect
How it was run: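 SYK-inhibitor-resistant MV4-11 AML cells were seeded at 500 per well onto compound and cultured 72 hours (37 °C, 5% CO2). CellTiter-Glo was then added, and after 10 min at room temperature, luminescence gave viability.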

[7] = Cellular viability qHTS for adrenocortical cancer (ACC) cell line SW-13 (AID 1963989); settings: SW-13 ACC cells viability, CellTiter-Glo, 48 h; activity (max response): active compounds read low;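 also: cells grown in serum-free medium with ITS supplement; nearly all actives have a fitted effect of over 65% in size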
How it was run: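 48 h treatment, SW-13 in ITS/DMEM serum-free; doses up to 46 uM; readout CellTiter-Glo luminescence; curve fit four-parameter logistic.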

[8] = Cellular viability qHTS for adrenocortical cancer (ACC) cell line NCI-H295R (AID 1963990); also: nearly all actives have a fitted effect of over 60% in size
How it was run: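 Compound titrations (up to 46 uM final) are applied to NCI-H295R cultures for 48 h at 37C. Viable cell number is estimated by CellTiter-Glo signal, normalised to DMSO and doxorubicin controls.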

[9] = Quantitative highthroughput screen to assess conditional lethalithy of P12 Ichikawa cells grown in RPMI1640 with dialyzed fetal bovine serum (RPMI+ds) (AID 1963880); settings: Potency: P12-Ichikawa viability; also: nearly all actives have a fitted effect of over 35% in size
How it was run: as §1

[10] = Quantitative highthroughput screen to assess conditional lethalithy of P12 Ichikawa cells grown in Human Plasma-Like Medium with dialyzed fetal bovine serum (HPLM+ds) (AID 1963879); settings: Potency: viability; also: nearly all actives have a fitted effect of over 35% in size; also: potency is read from the fitted curve at half-maximal effect; as to viability: series mostly up to about 46 µM
How it was run: as §1

[11] = Quantitative highthroughput screen to assess conditional lethalithy of NOMO1 cells grown in RPMI1640 with untreated serum (RPMI+s) (AID 1963876)
How it was run: as §1

[12] = Viability qHTS for spleen associated tyrosine kinase inhibitor (SYKi) naive MV4-11 cells (AID 1963823); also: potency is read from the fitted curve at half-maximal effect; nearly all actives have a fitted effect of over 40% in size
How it was run: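 SYKi-naive MV4-11 AML cells, 500 per well, were exposed to library compounds for 72 hr at 37 C, 5% CO2. Viability was then read by CellTiter-Glo luminescence after 10 min at room temperature.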

Cytochrome P450 3A7 (Homo sapiens), sequence (P24462 whole entry, looked up): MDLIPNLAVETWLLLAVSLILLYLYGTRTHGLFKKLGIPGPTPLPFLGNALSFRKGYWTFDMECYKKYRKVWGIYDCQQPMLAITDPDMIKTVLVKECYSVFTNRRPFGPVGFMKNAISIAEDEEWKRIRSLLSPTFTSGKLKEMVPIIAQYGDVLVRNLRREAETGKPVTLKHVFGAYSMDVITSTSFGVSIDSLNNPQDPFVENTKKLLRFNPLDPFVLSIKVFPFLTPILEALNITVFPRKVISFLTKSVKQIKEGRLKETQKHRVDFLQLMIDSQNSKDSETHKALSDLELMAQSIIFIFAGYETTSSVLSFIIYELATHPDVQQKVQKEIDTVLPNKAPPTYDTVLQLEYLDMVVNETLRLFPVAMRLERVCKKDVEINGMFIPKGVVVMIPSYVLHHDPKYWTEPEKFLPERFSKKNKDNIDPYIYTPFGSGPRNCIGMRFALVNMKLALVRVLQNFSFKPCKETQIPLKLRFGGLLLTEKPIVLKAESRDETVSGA

Q: Which results are given for `CC(=O)N(C)c1cccc(-c2ccnc3c(C(=O)c4cccs4)cnn23)c1`?
A: Potency [1]: inactive; Potency [2]: inactive; Potency [3]: inactive; Potency [4]: inactive; Potency [5]: inactive

Q: Which results are given for `Nc1ccncc1`?
A: Potency [1]: inactive; Potency [6]: inactive; activity (max response) [7]: 11.8%; Potency [8]: inactive

Q: Which results are given for `N[C@@H]1C[C@H]1c1ccccc1`?
A: Potency [1]: inactive; Potency [6]: 11.9 µM (active) and 3.72 µM (active); activity (max response) [7]: 6.98%

Q: With `C[C@H](N)[C@H](O)c1ccc(O)c(O)c1` as the compound, how does the Potency [1] read?
A: inactive

Q: What about the Potency [6] of the same compound?
A: inactive

Q: And the activity (max response) [7]?
A: 5.15%

Q: And the Potency [8]?
A: inactive

Q: For `CC1=C(C(=O)O)N2C(=O)[C@@H](N)[C@H]2SC1`, which Potency [1] is on record?
A: inactive

Q: And the activity (max response) [7]?
A: 6.68%

Q: Which results are given for `O=C(N[C@H]1N=C(c2ccccc2F)c2cccc3c2N(CC3)C1=O)c1cc2ccccc2[nH]1`?
A: Potency [1]: inactive; activity (max response) [7]: 11.2%

Q: With `CC1Sc2c(C(=O)O)c(=O)c3cc(F)c(N4CCNCC4)cc3n21` (stereo not drawn) as the compound, how does the Potency [1] read?
A: inactive

Q: What about the activity (max response) [7] of the same compound?
A: 7.63%

Q: And the Potency [8]?
A: inactive

Q: For `CCC1(c2cccc(O)c2)CCCCN(C)C1` (stereo not drawn), which Potency [1] is on record?
A: inactive

Q: What about the Potency [6] of the same compound?
A: inactive

Q: And the activity (max response) [7]?
A: -10.4%

Q: What about the Potency [8] of the same compound?
A: inactive

Q: Which Potency [1] does the source give for `COC1CC(=C(c2cccs2)c2cccs2)C[N+](C)(C)C1` (stereo not drawn) here?
A: inactive

Q: What about the Potency [6] of the same compound?
A: 16.8 µM (active)

Q: And the Potency [8]?
A: inactive

Q: With `Fc1cc(Br)ccc1CBr` as the compound, how does the Potency [1] read?
A: inactive

Q: And the activity (max response) [7]?
A: 13.3%

Q: And the Potency [8]?
A: inactive

Q: Which Potency [1] does the source give for `CCC1(CC)C(=O)C=CNC1=O` here?
A: inactive

Q: And the activity (max response) [7]?
A: 0.834%

Q: Which Potency [1] does the source give for `Clc1ccccc1N1CCNCC1` here?
A: inactive

Q: What about the activity (max response) [7] of the same compound?
A: -1.85%

Q: Which results are given for `COc1ccc(C(CN(C)C)C2(O)CCCCC2)cc1` (stereo not drawn)?
A: Potency [1]: inactive; Potency [6]: inactive; Potency [9]: inactive; Potency [3]: inactive; activity (max response) [7]: 0.648%; Potency [8]: inactive

Q: For `O=[N+]([O-])O[C@H]1CO[C@H]2[C@@H]1OC[C@H]2O[N+](=O)[O-]`, which Potency [1] is on record?
A: inactive

Q: And the Potency [6]?
A: inactive

Q: What about the activity (max response) [7] of the same compound?
A: 12.6%

Q: What about the Potency [8] of the same compound?
A: inactive

Q: Which Potency [1] does the source give for `COc1cccc([C@@]2(O)CCCC[C@@H]2CN(C)C)c1` here?
A: inactive

Q: And the Potency [6]?
A: inactive

Q: And the activity (max response) [7]?
A: 2.96%

Q: What about the Potency [8] of the same compound?
A: inactive

Q: Which results are given for `Cc1cc(C(=O)CN2CCCC2)c(C)n1-c1ccc(F)cc1`?
A: Potency [1]: inactive; Potency [6]: 16.4 µM (active)

Q: Which Potency [1] does the source give for `COCCOCCO` here?
A: inactive

Q: And the Potency [6]?
A: inactive

Q: And the activity (max response) [7]?
A: -1.21%

Q: And the Potency [8]?
A: inactive

Q: Which results are given for `C#CCN(C)[C@H](C)Cc1ccccc1`?
A: Potency [1]: inactive; Potency [6]: inactive; Potency [2]: inactive; Potency [3]: inactive; activity (max response) [7]: 4.66% and -4.85%; Potency [8]: inactive

Q: Which Potency [1] does the source give for `CCN(CC)C(=O)c1ccc(C2=CC3(CCNCC3)Oc3cccc(O)c32)cc1` here?
A: inactive

Q: And the Potency [10]?
A: inactive

Q: What about the Potency [3] of the same compound?
A: inactive

Q: And the Potency [5]?
A: inactive

Q: What about the Potency [8] of the same compound?
A: inactive

Q: For `CNC(C)Cc1ccccc1OC` (stereo not drawn), which Potency [1] is on record?
A: inactive

Q: What about the activity (max response) [7] of the same compound?
A: -2.94%

Q: And the Potency [8]?
A: inactive

Q: For `O=[N+]([O-])c1cc([N+](=O)[O-])c2ccccc2c1`, which Potency [1] is on record?
A: inactive

Q: What about the activity (max response) [7] of the same compound?
A: -5.95%

Q: And the Potency [8]?
A: inactive

Q: Which Potency [1] does the source give for `c1cc2c(c(N3CCNCC3)c1)OCCO2` here?
A: inactive

Q: What about the Potency [6] of the same compound?
A: inactive

Q: What about the activity (max response) [7] of the same compound?
A: -0.802%

Q: Which Potency [1] does the source give for `COCC1(CO)C(=O)C2CCN1CC2` (stereo not drawn) here?
A: inactive

Q: And the Potency [11]?
A: 20.9 µM (active)

Q: And the Potency [10]?
A: 11.8 µM (active)

Q: And the activity (max response) [7]?
A: 9.27%

Q: Which Potency [1] does the source give for `COC(=O)C1=CCCN(C)C1` here?
A: inactive

Q: And the Potency [6]?
A: inactive

Q: And the activity (max response) [7]?
A: 1.83%

Q: What about the Potency [8] of the same compound?
A: inactive

Q: With `CC(N)Cc1c[nH]c2ccccc12` (stereo not drawn) as the compound, how does the Potency [1] read?
A: inactive

Q: And the Potency [6]?
A: inactive

Q: Which results are given for `C[C@H]1CNCCc2ccc(Cl)cc21`?
A: Potency [1]: inactive; Potency [6]: inactive; activity (max response) [7]: -1.47%

Q: With `CCCSP(=O)(OCC)SCCC` as the compound, how does the Potency [12] read?
A: 0.016 µM (active)

Q: For `C=C(C)C(=O)O[C@H]1[C@@H]2[C@H](C)C(=O)O[C@@H]2C[C@@H](C)[C@@H]2C=CC(=O)[C@]21C`, which Potency [12] is on record?
A: 1.43 µM (active)

Q: With `C[C@]12CC[C@H](O[C@@H]3O[C@H](CO)[C@@H](O)[C@H](O)[C@H]3O)CC1=CC[C@@H]1C2CC[C@]2(C)[C@@H](C3=CC(=O)OC3)CC[C@]12O` (stereo partly drawn) as the compound, how does the Potency [12] read?
A: 2.73 µM (active)
